# Results taken from PubChem BioAssay (EPA / NIEHS).
# Where “and” joins values, the source holds several entries; their conditions need not be identical. Identical values can stand only once. Results filed as inconclusive are left out. The source holds several records for some structures; these can differ, active in one and inactive in another. Calls of active or inactive are those of the source. How the source made its calls, unless noted: active means hit-call score of the fitted dose curve at least 0.9, where 1 is the maximum; inactive means score below 0.9.
# Assays:
# [1] = ATG_PXRE_CIS: Attagene CIS-FACTORIAL HepG2 Assay for human Pregnane X Receptor Element (PXRE) (AID 2282957); details: HepG2 Attagene CIS-FACTORIAL PXRE reporter, mRNA; actives raise or lower the signal
# Summary of the method: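 HepG2 cells transiently transfected with cis-element-driven multiplexed reporter units; after 24 h chemical exposure, reporter mRNA measured by RT-PCR, 6-FAM labelling, HpaI digestion and capillary electrophoresis. Bidirectional fitting relative to DMSO.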
# [2] = ATG_Sox_CIS: Attagene CIS-FACTORIAL HepG2 Assay for human SRY-box transcription factor (SOX) (AID 2282960); details: HepG2 Attagene cis-factorial SOX reporter, mRNA; actives raise or lower the signal
# Summary of the method: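 Fluorescence-labelled cDNA fragments from reporter transcripts, sized by CE, give the signal. Cells: HepG2, transiently transfected with cis-regulated reporter units. Exposure 24 h; DMSO negative control; bidirectional curve fitting.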
# [3] = target: Transcription factor Sp1 (Homo sapiens) (UniProt P08047); assay: ATG_Sp1_CIS: Attagene CIS-FACTORIAL HepG2 Assay for human Specificity Protein 1 (Sp1) (AID 2282961); details: HepG2 Sp1 cis-reporter transcription, actives raise or lower the signal
# Sequence of Transcription factor Sp1 (Homo sapiens) (P08047 whole entry, looked up): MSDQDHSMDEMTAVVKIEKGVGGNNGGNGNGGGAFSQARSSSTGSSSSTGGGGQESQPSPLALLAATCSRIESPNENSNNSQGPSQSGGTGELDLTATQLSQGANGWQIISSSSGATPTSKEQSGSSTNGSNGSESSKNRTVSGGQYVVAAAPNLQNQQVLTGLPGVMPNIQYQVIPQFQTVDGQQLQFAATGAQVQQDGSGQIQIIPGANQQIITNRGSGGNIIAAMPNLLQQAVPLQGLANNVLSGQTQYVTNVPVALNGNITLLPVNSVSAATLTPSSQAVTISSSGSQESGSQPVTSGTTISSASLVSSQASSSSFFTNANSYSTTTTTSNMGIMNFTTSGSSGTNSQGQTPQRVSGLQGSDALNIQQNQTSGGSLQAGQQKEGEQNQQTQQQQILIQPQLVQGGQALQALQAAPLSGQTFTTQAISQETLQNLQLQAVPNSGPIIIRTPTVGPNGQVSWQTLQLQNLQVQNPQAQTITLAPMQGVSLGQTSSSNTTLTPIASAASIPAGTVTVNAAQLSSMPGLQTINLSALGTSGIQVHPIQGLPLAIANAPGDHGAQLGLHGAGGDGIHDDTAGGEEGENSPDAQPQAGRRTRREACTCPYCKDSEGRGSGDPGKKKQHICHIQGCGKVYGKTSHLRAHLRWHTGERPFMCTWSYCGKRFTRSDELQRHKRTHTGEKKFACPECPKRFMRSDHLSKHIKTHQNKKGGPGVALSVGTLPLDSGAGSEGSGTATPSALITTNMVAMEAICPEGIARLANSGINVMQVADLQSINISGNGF
# Summary of the method: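 Chemicals are dosed onto HepG2 cells transfected with multiple cis-promoter reporter constructs, and after 24 h reporter RNA is reverse-transcribed, PCR-amplified and resolved by capillary electrophoresis for fluorescence quantitation; activity is scored up or down against DMSO.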
# [4] = target: Signal transducer and activator of transcription 3 (Homo sapiens) (UniProt P40763); assay: ATG_STAT3_CIS: Attagene CIS-FACTORIAL HepG2 Assay for human Signal Transducer and Activator of Transcription 3 (STAT3) (AID 2282963); details: HepG2, Attagene cis-factorial STAT3 reporter transcription; actives raise or lower the signal
# Sequence of Signal transducer and activator of transcription 3 (Homo sapiens) (P40763 whole entry, looked up): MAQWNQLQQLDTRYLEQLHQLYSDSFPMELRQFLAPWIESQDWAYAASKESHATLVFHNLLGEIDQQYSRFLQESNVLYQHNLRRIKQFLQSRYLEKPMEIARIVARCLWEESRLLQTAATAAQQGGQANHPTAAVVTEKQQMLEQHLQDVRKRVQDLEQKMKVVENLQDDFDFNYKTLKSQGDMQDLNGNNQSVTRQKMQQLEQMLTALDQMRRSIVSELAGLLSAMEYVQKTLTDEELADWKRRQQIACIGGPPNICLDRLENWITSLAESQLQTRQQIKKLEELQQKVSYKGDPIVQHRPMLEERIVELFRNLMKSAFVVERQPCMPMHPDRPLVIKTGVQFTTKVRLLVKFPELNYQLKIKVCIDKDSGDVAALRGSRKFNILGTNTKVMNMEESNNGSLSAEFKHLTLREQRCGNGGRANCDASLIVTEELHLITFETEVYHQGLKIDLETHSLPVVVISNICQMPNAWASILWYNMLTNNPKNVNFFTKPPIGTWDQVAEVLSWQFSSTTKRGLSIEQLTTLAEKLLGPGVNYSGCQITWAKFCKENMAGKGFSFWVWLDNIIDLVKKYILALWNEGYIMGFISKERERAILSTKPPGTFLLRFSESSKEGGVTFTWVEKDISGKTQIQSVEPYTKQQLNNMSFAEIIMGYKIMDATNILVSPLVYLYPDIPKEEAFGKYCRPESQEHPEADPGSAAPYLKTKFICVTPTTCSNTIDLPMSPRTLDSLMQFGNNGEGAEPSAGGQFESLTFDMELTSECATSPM
# Summary of the method: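 After a 24 h compound incubation, total RNA from MRTU-transfected HepG2 cells was converted to cDNA and reporter sequences PCR-amplified, labelled and profiled by capillary electrophoresis. Gain and loss of signal were referenced to DMSO.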
# [5] = ATG_TA_CIS: Attagene CIS-FACTORIAL HepG2 Assay for human TA Basal Promoter (AID 2282964); details: HepG2 Attagene CIS-factorial TA basal promoter reporter; actives raise or lower the signal
# Summary of the method: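 Cis-factorial format in HepG2: reporters report endogenous factors, not chimeric Gal4 fusions. After 24 h treatment, reporter transcripts were measured by RT-PCR-capillary electrophoresis fluorescence, analysed bidirectionally versus DMSO.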
# [6] = ATG_TAL_CIS: Attagene CIS-FACTORIAL HepG2 Assay for human TAL Basal Promoter (AID 2282966); details: HepG2 Attagene cis-factorial TAL promoter reporter; actives raise or lower the signal;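 further: background control endpoint measuring basal TAL promoter reporter mRNA not a specific factor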
# Summary of the method: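 HepG2 cells transiently transfected with multiplexed cis-promoter reporter units, dosed 24 h. Reporter mRNA quantified by RT-PCR, 6-FAM labelling, HpaI digestion and capillary electrophoresis; TAL basal promoter serves as background control, fitted bidirectionally versus DMSO.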
# [7] = ATG_TGFb_CIS: Attagene CIS-FACTORIAL HepG2 Assay for human Transforming Growth Factor (TGF) (AID 2282967); details: HepG2 Attagene CIS TGFb reporter, mRNA transcription; actives raise or lower the signal
# Summary of the method: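 Multiplexed cis-reporter HepG2 system, 24 h treatment; mRNA induction read by fluorescence after RT-PCR and CE; DMSO negative control, bidirectional curve fitting.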
# [8] = ATG_VDRE_CIS: Attagene CIS-FACTORIAL HepG2 Assay for human Vitamin D Receptor Element (VDRE) (AID 2282968); details: HepG2 VDRE cis-reporter transcription, actives raise or lower the signal
# Summary of the method: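 In transiently transfected HepG2 liver cells, gain or loss of reporter mRNA after 24 h exposure is scored relative to DMSO, using fluorescence detection by capillary electrophoresis of RT-PCR products.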
# [9] = target: X-box-binding protein 1 (Homo sapiens) (UniProt P17861); assay: ATG_Xbp1_CIS: Attagene CIS-FACTORIAL HepG2 Assay for human X-box Binding Protein 1 (XBP1) (AID 2282972); details: HepG2 XBP1 cis-element reporter, Attagene multiplex; actives raise or lower the signal
# Sequence of X-box-binding protein 1 (Homo sapiens) (P17861 whole entry, looked up): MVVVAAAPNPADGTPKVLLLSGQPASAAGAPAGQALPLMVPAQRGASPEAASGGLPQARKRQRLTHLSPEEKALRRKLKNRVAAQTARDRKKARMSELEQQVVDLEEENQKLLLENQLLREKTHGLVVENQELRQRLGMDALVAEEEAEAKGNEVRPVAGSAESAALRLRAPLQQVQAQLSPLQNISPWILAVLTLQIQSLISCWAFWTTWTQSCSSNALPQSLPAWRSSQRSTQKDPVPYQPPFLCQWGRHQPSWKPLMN
# Summary of the method: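 After a 24-hour chemical exposure of HepG2 cells carrying cis-regulated reporters, reporter mRNA levels are assessed. Quantification uses RT-PCR, 6-FAM labelling and capillary electrophoresis. Gain- or loss-of-signal is fitted against DMSO.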
# [10] = ATG_GAL4_TRANS: Attagene TRANS-FACTORIAL HepG2 Assay for GAL4 (Internal Marker) (AID 2282976; active means hit-call score of the fitted dose curve at least 0.9, where 1 is the maximum); details: HepG2 Attagene TRANS GAL4 internal marker reporter
# Summary of the method: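 Background-control readout: GAL4-UAS reporter transcript in transiently transfected HepG2 cells after 24 h compound exposure. Measured by RT-PCR, 6-FAM primer extension, HpaI digest and capillary electrophoresis; gain-of-signal fit versus DMSO.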
# [11] = target: Glucocorticoid receptor (Homo sapiens) (UniProt P04150); assay: ATG_GR_TRANS: Attagene TRANS-FACTORIAL HepG2 Assay for human Glucocorticoid Receptor (GR) (AID 2282978; active means hit-call score of the fitted dose curve at least 0.9, where 1 is the maximum;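 further: activators score as hits since higher reporter transcript over DMSO is fitted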); details: HepG2 Attagene TRANS GR reporter, mRNA transcription
# Sequence of Glucocorticoid receptor (Homo sapiens) (P04150 whole entry, looked up, the tested form may be a part): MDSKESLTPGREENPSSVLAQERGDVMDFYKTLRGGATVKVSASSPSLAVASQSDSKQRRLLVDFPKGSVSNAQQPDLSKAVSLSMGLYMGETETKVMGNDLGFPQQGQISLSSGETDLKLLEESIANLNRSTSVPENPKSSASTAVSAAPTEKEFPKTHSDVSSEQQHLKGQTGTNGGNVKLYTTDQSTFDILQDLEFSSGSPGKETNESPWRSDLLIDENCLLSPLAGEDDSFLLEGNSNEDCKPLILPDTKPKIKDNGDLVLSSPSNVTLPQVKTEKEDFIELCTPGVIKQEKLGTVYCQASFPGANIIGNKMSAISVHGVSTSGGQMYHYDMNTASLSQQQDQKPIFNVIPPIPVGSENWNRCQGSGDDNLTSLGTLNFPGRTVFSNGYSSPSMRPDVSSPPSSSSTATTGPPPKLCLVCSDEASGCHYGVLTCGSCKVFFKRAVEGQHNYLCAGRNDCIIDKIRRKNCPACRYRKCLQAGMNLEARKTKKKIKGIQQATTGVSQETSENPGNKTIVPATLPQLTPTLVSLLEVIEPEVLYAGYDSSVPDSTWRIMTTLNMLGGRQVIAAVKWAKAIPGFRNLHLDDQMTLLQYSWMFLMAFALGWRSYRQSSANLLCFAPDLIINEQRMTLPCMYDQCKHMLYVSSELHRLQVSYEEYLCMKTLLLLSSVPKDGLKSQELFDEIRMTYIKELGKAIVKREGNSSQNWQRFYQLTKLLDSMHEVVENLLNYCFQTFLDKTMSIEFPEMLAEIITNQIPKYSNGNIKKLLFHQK
# Summary of the method: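 Transiently transfected HepG2 cells express chimeric NR-GAL4 proteins acting on GAL4-UAS reporter units. Compounds are applied for 24 h. mRNA induction over DMSO is measured by capillary electrophoresis.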
# [12] = ATG_RORE_CIS: Attagene CIS-FACTORIAL HepG2 Assay for human RAR-related Orphan Receptor Element (RORE) (AID 2282959); details: HepG2 Attagene cis-factorial RORE reporter, mRNA; actives raise or lower the signal
# Summary of the method: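 Transfect HepG2 with MRTUs; treat 24 h; extract RNA; RT with oligo(dT); PCR with reporter-specific primers; 6-FAM primer extension; HpaI digest 2 h at 37 C; capillary electrophoresis. Fit vs DMSO, bidirectional.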
# [13] = ATG_SREBP_CIS: Attagene CIS-FACTORIAL HepG2 Assay for human Sterol Regulatory Element Binding (SREBP) (AID 2282962); details: HepG2 Attagene cis-factorial SREBP reporter, mRNA; actives raise or lower the signal
# Summary of the method: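 Twenty-four hours after chemical dosing of transfected HepG2 cultures, reporter RNA was converted to cDNA, amplified, end-labelled with 6-FAM and resolved by capillary electrophoresis. Responses were fitted relative to DMSO.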
# [14] = ATG_TCF_b_cat_CIS: Attagene CIS-FACTORIAL HepG2 Assay for human T-Cell-Factor with beta-catenin (TCF/b-cat) (AID 2282965); details: HepG2 TCF/beta-catenin cis-reporter transcription, actives raise or lower the signal
# Summary of the method: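 Endogenous TCF/LEF activity read as reporter transcript level via RT-PCR and capillary electrophoresis fluorescence in transfected HepG2, 24 h exposure; gain or loss of signal fitted against DMSO controls.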
# [15] = ATG_M_19_TRANS: Attagene TRANS-FACTORIAL HepG2 Assay for M19 Transcription Factor (Internal Marker) (AID 2282974; active means hit-call score of the fitted dose curve at least 0.9, where 1 is the maximum); details: HepG2 Attagene TRANS-FACTORIAL M19 internal marker reporter
# Summary of the method: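 Multiplexed TRANS format: HepG2 liver cells bearing transient GAL4-UAS reporter units, chemical treatment 24 h, reporter transcripts quantified by RT-PCR plus capillary electrophoresis. DMSO defines baseline.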
# [16] = ATG_PPRE_CIS: Attagene CIS-FACTORIAL HepG2 Assay for human Peroxisome Proliferator-activated Response Element (PPRE) (AID 2282958); details: HepG2 PPRE cis-element reporter, Attagene transcription factor profiling; actives raise or lower the signal
# Summary of the method: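 DMSO served as negative control and baseline for bidirectional curve fitting. Signal came from PPRE-regulated reporter mRNA in HepG2 cells, measured 24 h post-dosing by RT-PCR, 6-FAM primer extension and capillary electrophoresis.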
# [17] = target: Estrogen receptor (Homo sapiens) (UniProt P03372); assay: ATG_ERa_TRANS: Attagene TRANS-FACTORIAL HepG2 Assay for human Estrogen Receptor alpha (ERa) (AID 2282970; active means hit-call score of the fitted dose curve at least 0.9, where 1 is the maximum); details: HepG2 Attagene TRANS ERa GAL4 reporter, mRNA
# Sequence of Estrogen receptor (Homo sapiens) (P03372 whole entry, looked up, the tested form may be a part): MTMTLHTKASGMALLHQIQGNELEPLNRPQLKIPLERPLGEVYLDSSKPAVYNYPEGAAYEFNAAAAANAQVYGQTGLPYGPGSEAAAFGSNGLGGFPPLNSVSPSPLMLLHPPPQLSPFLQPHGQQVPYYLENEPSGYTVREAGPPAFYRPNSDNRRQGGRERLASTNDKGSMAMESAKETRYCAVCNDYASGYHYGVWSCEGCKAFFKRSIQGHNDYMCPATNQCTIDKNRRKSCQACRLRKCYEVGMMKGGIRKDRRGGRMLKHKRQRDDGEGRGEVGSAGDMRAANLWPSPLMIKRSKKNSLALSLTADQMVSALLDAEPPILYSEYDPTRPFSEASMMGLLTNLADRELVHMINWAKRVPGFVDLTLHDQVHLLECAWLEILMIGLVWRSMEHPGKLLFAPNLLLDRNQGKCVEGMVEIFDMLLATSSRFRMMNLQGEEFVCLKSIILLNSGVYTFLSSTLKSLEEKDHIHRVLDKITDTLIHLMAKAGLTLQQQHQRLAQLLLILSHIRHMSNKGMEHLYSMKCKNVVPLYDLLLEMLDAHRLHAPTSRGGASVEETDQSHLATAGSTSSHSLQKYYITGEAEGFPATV
# Summary of the method: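 HepG2 cells transiently transfected with multiplexed GAL4-UAS reporter units read out chimeric NR-Gal4 activity. After 24 h compound exposure, reporter mRNA was quantified by RT-PCR, 6-FAM labeling, HpaI digestion and capillary electrophoresis, relative to DMSO.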
# [18] = target: Nuclear receptor subfamily 1 group I member 3 (Homo sapiens) (UniProt Q14994); assay: ATG_CAR_TRANS: Attagene TRANS-FACTORIAL HepG2 Assay for human Constitutive Androstane Receptor (CAR) (AID 2282969; active means hit-call score of the fitted dose curve at least 0.9, where 1 is the maximum;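 further: activators raise reporter mRNA above DMSO so AC50 marks induction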); details: HepG2 Attagene TRANS-FACTORIAL CAR reporter
# Sequence of Nuclear receptor subfamily 1 group I member 3 (Homo sapiens) (Q14994 whole entry, looked up, the tested form may be a part): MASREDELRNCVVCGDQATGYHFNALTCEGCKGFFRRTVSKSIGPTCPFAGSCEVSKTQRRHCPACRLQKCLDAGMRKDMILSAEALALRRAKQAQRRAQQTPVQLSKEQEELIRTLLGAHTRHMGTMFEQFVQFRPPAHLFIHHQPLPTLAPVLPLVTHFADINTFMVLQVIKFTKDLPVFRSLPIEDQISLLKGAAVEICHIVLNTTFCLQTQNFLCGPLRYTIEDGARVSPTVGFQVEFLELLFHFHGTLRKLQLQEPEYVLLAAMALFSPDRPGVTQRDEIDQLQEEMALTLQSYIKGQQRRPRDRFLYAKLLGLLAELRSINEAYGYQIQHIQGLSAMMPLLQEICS
# Summary of the method: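 Readout is reporter mRNA induction, quantified by fluorescent primer extension and capillary electrophoresis after RT-PCR. Cells were HepG2 transiently carrying chimeric NR-Gal4 constructs with GAL4-UAS reporters, treated for 24 h; activity scored upward from DMSO.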
# [19] = target: Steroid hormone receptor ERR1 (Homo sapiens) (UniProt P11474); assay: ATG_ERRa_TRANS: Attagene TRANS-FACTORIAL HepG2 Assay for human Estrogen-Related Receptor alpha (ERRa) (AID 2282971; active means hit-call score of the fitted dose curve at least 0.9, where 1 is the maximum); details: HepG2 Attagene TRANS reporter, ERRa transactivation
# Sequence of Steroid hormone receptor ERR1 (Homo sapiens) (P11474 whole entry, looked up, the tested form may be a part): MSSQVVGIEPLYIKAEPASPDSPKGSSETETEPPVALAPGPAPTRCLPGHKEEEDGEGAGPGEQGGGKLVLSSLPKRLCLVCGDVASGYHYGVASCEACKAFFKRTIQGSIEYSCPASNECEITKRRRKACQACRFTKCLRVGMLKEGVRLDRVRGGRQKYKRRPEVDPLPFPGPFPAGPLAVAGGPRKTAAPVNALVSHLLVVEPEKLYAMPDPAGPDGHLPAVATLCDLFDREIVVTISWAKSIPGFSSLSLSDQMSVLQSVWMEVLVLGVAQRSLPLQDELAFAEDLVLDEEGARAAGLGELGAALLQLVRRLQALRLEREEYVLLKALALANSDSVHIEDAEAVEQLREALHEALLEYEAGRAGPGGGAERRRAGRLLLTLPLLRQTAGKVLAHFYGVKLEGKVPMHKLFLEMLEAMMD
# Summary of the method: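 HepG2 cells transiently transfected with GAL4-UAS reporter units and chimeric NR-Gal4 constructs; after 24 hour compound incubation, reporter mRNA quantified by RT-PCR, fluorescent labelling and capillary electrophoresis, gain of signal versus DMSO.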
compound,measurement,setting,value
O=C(O)C(=O)O,outcome,[1],inactive
same,outcome,[2],inactive
same,outcome,[3],inactive
same,outcome,[4],inactive
same,outcome,[5],inactive
same,outcome,[6],inactive
same,outcome,[7],inactive
same,outcome,[8],inactive
same,outcome,[9],inactive
same,outcome,[10],inactive
same,outcome,[11],inactive
CCCCCCCCCCCC,outcome,[12],inactive
same,outcome,[2],inactive
same,outcome,[3],inactive
same,outcome,[13],inactive
same,outcome,[4],inactive
same,outcome,[5],inactive
same,outcome,[14],inactive
same,outcome,[6],inactive
same,AC50,[7],124 µM (active)
same,outcome,[7],inactive
same,outcome,[9],inactive
same,outcome,[15],inactive
same,outcome,[10],inactive
same,outcome,[11],inactive
Oc1c(Cl)cc(Cl)cc1Sc1cc(Cl)cc(Cl)c1O,AC50,[16],1.52 µM (active)
same,outcome,[2],inactive
same,outcome,[3],inactive
same,outcome,[13],inactive
same,outcome,[4],inactive
same,outcome,[5],inactive
same,outcome,[6],inactive
same,outcome,[7],inactive
same,AC50,[8],3.4 µM (active)
same,outcome,[17],inactive
same,AC50,[9],1.45 µM (active)
CC1COCc2cc3c(cc21)C(C)(C)C(C)C3(C)C (stereo unspecified),outcome,[16],inactive
same,AC50,[2],73.2 µM (active)
same,AC50,[3],100 µM (active)
same,outcome,[13],inactive
same,AC50,[4],176 µM (active)
same,AC50,[5],168 µM (active)
same,outcome,[14],inactive
same,AC50,[6],144 µM (active)
same,outcome,[7],inactive
same,AC50,[8],50.7 µM (active)
same,outcome,[18],inactive
same,AC50,[17],11.8 µM (active)
same,AC50,[9],73.4 µM (active)
CC(=O)Nc1ccc(S(N)(=O)=O)cc1,outcome,[16],inactive
same,outcome,[12],inactive
same,outcome,[2],inactive
same,outcome,[3],inactive
same,outcome,[13],inactive
same,outcome,[4],inactive
same,outcome,[5],inactive
same,outcome,[14],inactive
same,outcome,[6],inactive
same,outcome,[7],inactive
same,outcome,[8],inactive
same,outcome,[19],inactive
same,outcome,[9],inactive
same,outcome,[15],inactive
same,outcome,[10],inactive
same,outcome,[11],inactive
O=C(F)C(F)(F)C(F)(F)C(F)(F)C(F)F,outcome,[16],inactive
same,outcome,[2],inactive
same,outcome,[3],inactive
same,outcome,[4],inactive
same,outcome,[5],inactive
same,outcome,[6],inactive
same,outcome,[7],inactive
same,outcome,[8],inactive
same,outcome,[19],inactive
same,outcome,[9],inactive
same,outcome,[15],inactive
same,outcome,[10],inactive
same,outcome,[11],inactive
NC(=NCCCCCCN=C(N)/N=C(\N)Nc1ccc(Cl)cc1)/N=C(\N)Nc1ccc(Cl)cc1,AC50,[2],22.1 µM (active) and 25.5 µM (active)
same,outcome,[2],inactive
same,AC50,[3],159 µM (active) and 23.3 µM (active)
same,outcome,[3],inactive
same,outcome,[4],inactive
same,outcome,[5],inactive
same,AC50,[14],23 µM (active) and 25.4 µM (active)
same,outcome,[14],inactive
same,AC50,[6],119 µM (active)
same,outcome,[6],inactive
same,AC50,[7],0.0763 µM (active)
same,outcome,[7],inactive
same,outcome,[17],inactive
same,outcome,[9],inactive
same,AC50,[11],25.3 µM (active)
same,outcome,[11],inactive
O=C1OC2(c3ccccc31)c1cc(I)c(O)c(I)c1Oc1c2cc(I)c(O)c1I,AC50,[1],12.8 µM (active) and 4.37 µM (active) and 8.03 µM (active)
same,outcome,[2],inactive
same,outcome,[13],inactive
same,outcome,[4],inactive
same,outcome,[5],inactive
same,outcome,[14],inactive
same,outcome,[6],inactive
same,AC50,[7],93.8 µM (active)
same,outcome,[7],inactive
same,outcome,[9],inactive
same,outcome,[10],inactive
CC(O)COc1ccccc1 (stereo unspecified),outcome,[16],inactive
same,outcome,[12],inactive
same,outcome,[2],inactive
same,outcome,[3],inactive
same,outcome,[4],inactive
same,outcome,[14],inactive
same,outcome,[6],inactive
same,outcome,[7],inactive
same,outcome,[8],inactive
same,outcome,[9],inactive
same,outcome,[11],inactive
